Holding throughout (experiment): DAPPL (digital affinity profiling via proximity ligation, sequencing); 10 mM Tris-HCl pH 7.5, 50 mM NaCl, 1 mM DTT, 4% glycerol, room temperature, 30 min; GST-TFs on glutathione beads, 16-mer random dsDNA library, 0.1% formaldehyde crosslink after washing; high values mean tight binding
Holding throughout (conditions): protein: recombinant; tags: N-terminal GST; dsDNA, one strand shown

Assay [1] concerns the target T1, FLI1 (Homo sapiens, UniProt Q01543 1-452).
T1 sequence: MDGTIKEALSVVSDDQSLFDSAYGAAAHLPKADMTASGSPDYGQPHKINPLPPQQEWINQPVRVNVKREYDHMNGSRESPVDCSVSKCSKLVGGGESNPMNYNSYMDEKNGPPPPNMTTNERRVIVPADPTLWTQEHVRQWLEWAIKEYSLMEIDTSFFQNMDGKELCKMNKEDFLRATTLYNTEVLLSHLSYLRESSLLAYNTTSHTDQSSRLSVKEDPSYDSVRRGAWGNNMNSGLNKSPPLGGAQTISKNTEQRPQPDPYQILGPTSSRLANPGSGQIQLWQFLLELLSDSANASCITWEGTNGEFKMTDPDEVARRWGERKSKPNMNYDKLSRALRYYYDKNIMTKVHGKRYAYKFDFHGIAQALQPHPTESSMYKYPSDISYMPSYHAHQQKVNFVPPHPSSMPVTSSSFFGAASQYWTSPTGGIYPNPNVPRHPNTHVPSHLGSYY
In short, it runs like this: (§1)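 Pools were built from human transcription factors expressed in yeast as GST fusions, captured on glutathione beads and DNA-barcoded, along with a tag-only sample. Incubation with 200 nmole of a 16-mer random double-stranded DNA library lasted 30 min at room temperature in Tris/NaCl/DTT/glycerol buffer, and was followed by washing, 0.1% formaldehyde crosslinking, proximity ligation, PCR amplification and Illumina NextSeq500 sequencing. Binding signal is the quotient of each hexamer's read frequency for a factor and its frequency for the tag-only sample.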

The target of assay [2] is T2, ELK1 (Homo sapiens, UniProt P19419 1-428).
T2 sequence: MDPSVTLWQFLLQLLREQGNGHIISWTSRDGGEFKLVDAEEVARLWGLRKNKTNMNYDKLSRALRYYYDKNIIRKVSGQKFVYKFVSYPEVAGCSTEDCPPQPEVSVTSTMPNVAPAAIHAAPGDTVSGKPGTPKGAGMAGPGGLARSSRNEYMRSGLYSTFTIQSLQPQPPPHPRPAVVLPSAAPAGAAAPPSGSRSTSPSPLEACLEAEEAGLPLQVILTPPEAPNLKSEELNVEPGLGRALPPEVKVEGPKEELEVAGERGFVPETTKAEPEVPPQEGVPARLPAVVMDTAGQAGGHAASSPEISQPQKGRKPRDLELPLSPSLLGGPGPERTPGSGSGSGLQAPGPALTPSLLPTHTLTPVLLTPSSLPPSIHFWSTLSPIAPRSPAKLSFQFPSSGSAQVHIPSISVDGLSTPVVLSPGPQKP
The method in brief: as §1

For assay [3], the target named is T3, GABPA (Homo sapiens, UniProt Q06546 1-454).
T3 sequence: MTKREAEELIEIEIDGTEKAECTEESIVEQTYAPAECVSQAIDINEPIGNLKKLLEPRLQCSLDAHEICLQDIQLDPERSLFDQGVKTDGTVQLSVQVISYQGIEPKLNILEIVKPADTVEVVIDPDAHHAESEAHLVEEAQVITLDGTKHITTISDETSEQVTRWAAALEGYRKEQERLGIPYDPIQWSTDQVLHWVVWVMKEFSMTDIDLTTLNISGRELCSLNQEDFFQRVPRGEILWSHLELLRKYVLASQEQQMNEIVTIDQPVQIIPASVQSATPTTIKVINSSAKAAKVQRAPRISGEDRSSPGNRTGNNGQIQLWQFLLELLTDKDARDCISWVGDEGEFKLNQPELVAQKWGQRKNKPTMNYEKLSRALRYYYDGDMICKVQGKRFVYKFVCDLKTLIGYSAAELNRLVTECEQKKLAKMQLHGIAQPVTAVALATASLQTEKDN
The method in brief: as §1

Assay [4] concerns the target T4, ERG (Homo sapiens, UniProt P11308 1-479).
T4 sequence: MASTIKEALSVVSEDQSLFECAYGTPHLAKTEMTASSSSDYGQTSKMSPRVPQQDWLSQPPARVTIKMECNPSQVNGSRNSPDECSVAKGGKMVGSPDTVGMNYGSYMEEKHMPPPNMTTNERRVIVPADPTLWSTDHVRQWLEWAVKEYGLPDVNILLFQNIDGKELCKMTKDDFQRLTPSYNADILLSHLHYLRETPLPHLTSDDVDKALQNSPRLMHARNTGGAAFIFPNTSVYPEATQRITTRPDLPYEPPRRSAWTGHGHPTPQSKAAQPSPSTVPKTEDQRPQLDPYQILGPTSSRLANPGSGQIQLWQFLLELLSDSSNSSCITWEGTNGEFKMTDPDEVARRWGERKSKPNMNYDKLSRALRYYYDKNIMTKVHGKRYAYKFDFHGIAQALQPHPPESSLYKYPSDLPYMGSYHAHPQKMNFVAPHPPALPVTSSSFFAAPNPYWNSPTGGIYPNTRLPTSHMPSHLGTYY
In short, it runs like this: as §1

Assay [5] addresses ELF1 (Homo sapiens, UniProt P32519 1-619). In short, it runs like this:
as §1

Assay [6] has as its target T5, EHF (Homo sapiens, UniProt Q9NZC4 1-300).
T5 sequence: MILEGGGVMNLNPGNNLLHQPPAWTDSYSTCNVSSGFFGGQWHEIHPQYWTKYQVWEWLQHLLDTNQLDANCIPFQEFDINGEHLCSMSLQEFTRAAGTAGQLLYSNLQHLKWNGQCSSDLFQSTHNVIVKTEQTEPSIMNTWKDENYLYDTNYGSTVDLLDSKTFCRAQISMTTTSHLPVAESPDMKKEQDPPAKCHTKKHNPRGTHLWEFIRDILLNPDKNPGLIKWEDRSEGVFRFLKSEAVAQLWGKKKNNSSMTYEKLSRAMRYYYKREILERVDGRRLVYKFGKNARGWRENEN
In short, it runs like this: as §1

The target of assay [7] is SPIB (Homo sapiens, UniProt Q01892 1-262). The method in brief: as §1
SPIB, sequence (Q01892 whole entry): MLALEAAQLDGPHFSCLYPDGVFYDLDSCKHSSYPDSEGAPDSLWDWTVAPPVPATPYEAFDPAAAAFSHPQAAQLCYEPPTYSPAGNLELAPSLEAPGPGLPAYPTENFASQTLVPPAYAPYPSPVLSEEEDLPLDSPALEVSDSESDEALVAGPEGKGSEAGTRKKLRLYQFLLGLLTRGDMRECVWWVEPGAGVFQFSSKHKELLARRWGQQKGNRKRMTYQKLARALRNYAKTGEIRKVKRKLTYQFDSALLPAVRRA
Assay [8] deals with T6, ELK3 (Homo sapiens, UniProt P41970 1-407).
T6 sequence: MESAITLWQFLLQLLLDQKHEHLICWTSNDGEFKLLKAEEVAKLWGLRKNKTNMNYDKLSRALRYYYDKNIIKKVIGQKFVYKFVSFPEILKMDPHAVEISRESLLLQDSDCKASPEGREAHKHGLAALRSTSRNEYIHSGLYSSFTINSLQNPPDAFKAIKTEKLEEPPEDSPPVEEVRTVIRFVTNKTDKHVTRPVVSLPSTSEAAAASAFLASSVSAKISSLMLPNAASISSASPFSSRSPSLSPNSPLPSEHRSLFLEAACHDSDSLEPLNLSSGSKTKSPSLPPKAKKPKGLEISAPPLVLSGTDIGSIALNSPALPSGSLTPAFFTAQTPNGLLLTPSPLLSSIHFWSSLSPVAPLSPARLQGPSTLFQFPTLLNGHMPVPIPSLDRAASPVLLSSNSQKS
In short, it runs like this:
as §1

Assay [9] concerns the target T7, FEV (Homo sapiens, UniProt Q99581 1-238).
T7 sequence: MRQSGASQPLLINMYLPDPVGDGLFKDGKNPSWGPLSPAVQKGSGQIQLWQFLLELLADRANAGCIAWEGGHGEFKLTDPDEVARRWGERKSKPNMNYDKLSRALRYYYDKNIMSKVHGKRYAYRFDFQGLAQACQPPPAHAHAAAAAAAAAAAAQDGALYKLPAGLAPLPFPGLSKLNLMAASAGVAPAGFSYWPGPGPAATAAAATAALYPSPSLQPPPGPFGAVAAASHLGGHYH
The method in brief: as §1

Assay [10] deals with ETV5 (Homo sapiens, UniProt P41161 1-510). In short, it runs like this:
as §1

Assay [11] deals with T8, SPIC (Homo sapiens, UniProt Q8N5J4 1-248).
T8 sequence: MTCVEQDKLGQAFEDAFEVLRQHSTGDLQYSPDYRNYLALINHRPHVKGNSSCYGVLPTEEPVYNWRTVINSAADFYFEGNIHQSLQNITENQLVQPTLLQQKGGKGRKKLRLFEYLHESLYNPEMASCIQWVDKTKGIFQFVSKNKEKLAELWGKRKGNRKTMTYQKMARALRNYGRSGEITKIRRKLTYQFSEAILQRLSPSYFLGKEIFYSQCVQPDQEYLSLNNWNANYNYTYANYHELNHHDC
The method in brief:
as §1

Assay [12] deals with ETV1 (Homo sapiens, UniProt P50549 1-477). In short, it runs like this: as §1
ETV1, sequence (P50549 whole entry): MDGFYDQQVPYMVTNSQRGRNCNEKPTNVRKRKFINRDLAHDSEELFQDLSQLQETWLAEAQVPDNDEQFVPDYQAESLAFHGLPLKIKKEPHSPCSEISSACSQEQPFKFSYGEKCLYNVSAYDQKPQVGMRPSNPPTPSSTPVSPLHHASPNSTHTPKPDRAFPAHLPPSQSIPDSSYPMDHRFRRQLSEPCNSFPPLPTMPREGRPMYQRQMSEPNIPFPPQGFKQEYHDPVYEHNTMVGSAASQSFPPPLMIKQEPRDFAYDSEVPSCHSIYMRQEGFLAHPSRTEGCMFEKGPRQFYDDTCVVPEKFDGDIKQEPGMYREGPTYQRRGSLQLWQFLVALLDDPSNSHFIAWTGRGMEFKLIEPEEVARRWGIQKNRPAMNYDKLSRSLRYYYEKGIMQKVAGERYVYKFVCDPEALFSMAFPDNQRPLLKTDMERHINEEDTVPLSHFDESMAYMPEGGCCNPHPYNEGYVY
In assay [13] the target is T9, ERF (Homo sapiens, UniProt P50548 1-548).
T9 sequence: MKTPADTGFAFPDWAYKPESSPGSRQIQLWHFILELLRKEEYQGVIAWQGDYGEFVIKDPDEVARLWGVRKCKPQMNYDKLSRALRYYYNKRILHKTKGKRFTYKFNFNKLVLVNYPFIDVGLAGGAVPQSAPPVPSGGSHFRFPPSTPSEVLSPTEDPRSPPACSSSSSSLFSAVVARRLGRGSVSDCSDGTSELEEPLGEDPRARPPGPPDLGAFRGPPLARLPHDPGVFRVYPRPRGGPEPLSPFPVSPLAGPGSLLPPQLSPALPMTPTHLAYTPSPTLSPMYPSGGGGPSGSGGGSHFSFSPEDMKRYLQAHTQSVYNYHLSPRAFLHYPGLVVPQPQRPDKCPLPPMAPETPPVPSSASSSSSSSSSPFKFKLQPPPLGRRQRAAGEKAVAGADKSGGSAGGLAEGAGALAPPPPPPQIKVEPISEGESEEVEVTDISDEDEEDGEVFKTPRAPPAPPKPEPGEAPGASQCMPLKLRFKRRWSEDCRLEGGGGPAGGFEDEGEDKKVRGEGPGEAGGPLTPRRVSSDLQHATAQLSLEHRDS
In short, it runs like this:
as §1

Assay [14] deals with T10, ETV3L (Homo sapiens, UniProt Q6ZN32 1-361).
T10 sequence: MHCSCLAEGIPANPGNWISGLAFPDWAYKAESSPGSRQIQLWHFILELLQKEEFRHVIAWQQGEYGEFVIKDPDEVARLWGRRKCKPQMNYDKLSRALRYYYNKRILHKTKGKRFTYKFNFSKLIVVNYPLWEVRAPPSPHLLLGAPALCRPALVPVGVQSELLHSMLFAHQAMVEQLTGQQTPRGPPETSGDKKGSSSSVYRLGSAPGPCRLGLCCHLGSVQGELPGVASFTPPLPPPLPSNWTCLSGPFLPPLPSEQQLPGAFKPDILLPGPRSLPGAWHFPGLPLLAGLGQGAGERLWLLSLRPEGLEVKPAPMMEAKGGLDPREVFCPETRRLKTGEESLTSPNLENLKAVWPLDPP
The method in brief:
as §1

Assay [15] deals with T11, ETS2 (Homo sapiens, UniProt P15036 1-469).
T11 sequence: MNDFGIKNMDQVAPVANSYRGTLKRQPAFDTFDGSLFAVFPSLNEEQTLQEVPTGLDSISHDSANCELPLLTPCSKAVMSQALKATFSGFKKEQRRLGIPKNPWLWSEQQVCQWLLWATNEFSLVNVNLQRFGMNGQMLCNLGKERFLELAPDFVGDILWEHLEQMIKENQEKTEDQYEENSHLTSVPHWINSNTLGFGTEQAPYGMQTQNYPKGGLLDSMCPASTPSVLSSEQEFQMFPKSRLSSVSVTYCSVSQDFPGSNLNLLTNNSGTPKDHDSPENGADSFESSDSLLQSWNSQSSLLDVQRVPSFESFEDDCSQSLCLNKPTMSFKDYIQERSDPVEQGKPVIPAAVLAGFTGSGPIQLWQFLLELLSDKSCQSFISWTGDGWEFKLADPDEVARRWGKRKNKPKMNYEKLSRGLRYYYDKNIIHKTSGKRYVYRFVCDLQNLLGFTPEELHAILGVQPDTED
The method in brief: as §1

The target of assay [16] is T12, ETV3 (Homo sapiens, UniProt P41162-2 1-143).
T12 sequence: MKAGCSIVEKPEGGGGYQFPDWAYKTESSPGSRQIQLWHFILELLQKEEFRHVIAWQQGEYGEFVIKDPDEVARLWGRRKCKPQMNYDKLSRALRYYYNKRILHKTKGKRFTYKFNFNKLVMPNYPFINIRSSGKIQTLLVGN
The method in brief:
as §1

Assay [17] has as its target ETV6 (Homo sapiens, UniProt P41212 1-452). The method in brief: as §1

ELF1, sequence (P32519 whole entry): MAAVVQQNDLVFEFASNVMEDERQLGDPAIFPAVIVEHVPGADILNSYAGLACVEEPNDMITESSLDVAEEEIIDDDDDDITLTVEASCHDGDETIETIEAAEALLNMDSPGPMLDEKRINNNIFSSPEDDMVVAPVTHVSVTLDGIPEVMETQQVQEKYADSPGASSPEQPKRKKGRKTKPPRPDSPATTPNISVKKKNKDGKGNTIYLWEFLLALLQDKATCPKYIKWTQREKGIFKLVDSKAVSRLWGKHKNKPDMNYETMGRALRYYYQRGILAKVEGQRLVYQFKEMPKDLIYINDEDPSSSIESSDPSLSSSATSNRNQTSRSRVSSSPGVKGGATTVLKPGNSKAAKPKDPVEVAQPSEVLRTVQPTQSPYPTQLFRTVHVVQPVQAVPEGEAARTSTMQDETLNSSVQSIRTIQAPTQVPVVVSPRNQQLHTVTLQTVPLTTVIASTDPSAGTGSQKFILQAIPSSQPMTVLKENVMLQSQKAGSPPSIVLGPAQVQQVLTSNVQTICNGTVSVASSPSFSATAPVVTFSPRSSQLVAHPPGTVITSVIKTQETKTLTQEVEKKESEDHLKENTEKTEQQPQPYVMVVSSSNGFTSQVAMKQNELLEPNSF
ETV5, sequence (P41161 whole entry): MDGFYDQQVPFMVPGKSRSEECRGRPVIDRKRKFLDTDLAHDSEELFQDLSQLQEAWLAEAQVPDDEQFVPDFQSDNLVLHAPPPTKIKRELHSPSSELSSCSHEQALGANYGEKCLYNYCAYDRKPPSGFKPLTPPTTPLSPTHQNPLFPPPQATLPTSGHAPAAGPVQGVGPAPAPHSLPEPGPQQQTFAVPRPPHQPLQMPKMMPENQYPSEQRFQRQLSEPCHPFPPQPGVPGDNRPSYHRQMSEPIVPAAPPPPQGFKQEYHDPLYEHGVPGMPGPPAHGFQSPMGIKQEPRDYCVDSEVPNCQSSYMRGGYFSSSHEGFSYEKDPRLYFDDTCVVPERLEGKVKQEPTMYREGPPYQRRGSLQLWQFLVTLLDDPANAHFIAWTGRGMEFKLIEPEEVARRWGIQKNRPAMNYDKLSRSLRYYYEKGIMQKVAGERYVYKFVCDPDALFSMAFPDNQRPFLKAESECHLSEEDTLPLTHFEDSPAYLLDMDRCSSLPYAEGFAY
ETV6, sequence (P41212 whole entry): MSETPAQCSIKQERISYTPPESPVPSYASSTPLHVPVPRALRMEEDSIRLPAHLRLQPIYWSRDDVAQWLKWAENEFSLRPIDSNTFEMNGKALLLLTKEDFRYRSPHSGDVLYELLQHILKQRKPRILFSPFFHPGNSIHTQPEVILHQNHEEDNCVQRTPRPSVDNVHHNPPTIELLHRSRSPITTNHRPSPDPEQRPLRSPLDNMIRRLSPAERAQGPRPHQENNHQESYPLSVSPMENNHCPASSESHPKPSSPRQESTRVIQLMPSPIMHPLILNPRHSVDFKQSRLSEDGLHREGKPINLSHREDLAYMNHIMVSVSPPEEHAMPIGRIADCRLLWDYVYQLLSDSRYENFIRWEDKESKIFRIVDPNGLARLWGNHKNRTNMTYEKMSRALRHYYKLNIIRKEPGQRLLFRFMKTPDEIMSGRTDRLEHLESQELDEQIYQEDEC

CAACCG: the binding signal in assay [1] is 1.11 fold enrichment (6-mer frequency, TF over GST control); in assay [2] it was 1.13 fold enrichment (6-mer frequency, TF over GST control); in [3] it was 1 fold enrichment (6-mer frequency, TF over GST control); in assay [4] it was 1.11 fold enrichment (6-mer frequency, TF over GST control); in [5], 1.03 fold enrichment (6-mer frequency, TF over GST control); in assay [6], 1.06 fold enrichment (6-mer frequency, TF over GST control). The binding signal in assay [7] is 1.15 fold enrichment (6-mer frequency, TF over GST control); in [8], 1.2 fold enrichment (6-mer frequency, TF over GST control); in assay [9], 1.28 fold enrichment (6-mer frequency, TF over GST control); in [10], 1.03 fold enrichment (6-mer frequency, TF over GST control); in assay [11], 1.02 fold enrichment (6-mer frequency, TF over GST control); in [12] it was 1.06 fold enrichment (6-mer frequency, TF over GST control). Also, the binding signal is 1.03 fold enrichment (6-mer frequency, TF over GST control) in assay [13]; 1.09 fold enrichment (6-mer frequency, TF over GST control) in assay [14]; 1.11 fold enrichment (6-mer frequency, TF over GST control) in assay [15]; 1.08 fold enrichment (6-mer frequency, TF over GST control) in assay [16]; 1.13 fold enrichment (6-mer frequency, TF over GST control) in assay [17].

The record behind these values is PMC7862700, “An all-to-all approach to the identification of sequence-specific readers for epigenetic DNA modifications on cytosine”.
